Assay results published in the supplement of paper PMC3545927.
The other results are listed elsewhere or left out. The hit rate among all sequences tested is not known here.

B1: HC2378 (peptide)
chain: CAEVPCHTPSAGNASASA
B2: HC1647 (peptide)
chain: CAAGYSGGDIAGNASASA
B3: FS-1885 (peptide)
chain: CARAARFAKTAGNASASA
B4: FS-2600 (peptide)
chain: CARRSRSSSRAGNASASA
B5: FS-2083 (peptide)
chain: CARRSRNVSTAGNASASA
B6: FS-1678 (peptide)
chain: CARAARRAAGAGNASASA
B7: FS-1476 (peptide)
chain: CARAARVPRTAGNASASA
B8: FS-1774 (peptide)
chain: CARRFRVVSGAGNASASA
B9: HC735 (peptide)
chain: CARGSLLSPRAGNASASA
B10: HC294 (peptide)
chain: CAGSATLCSAAGNASASA
B11: HC1342 (peptide)
chain: CADNTTTSSEAGNASASA
B12: FS-2160 (peptide)
chain: CARNKRTCSAAGNASASA
B13: FS-2161 (peptide)
chain: CARNKRTCSEAGNASASA
B14: HC2395 (peptide)
chain: CAEVPCHRHSAGNASASA
B15: HC819 (peptide)
chain: CAECHSTDATAGNASASA
B16: HC349 (peptide)
chain: CALFAGVDAEAGNASASA
B17: FS-751 (peptide)
chain: CAASAVLKRDAGNASASA
B18: FS-251 (peptide)
chain: CAIKDRNKRDAGNASASA
B19: FS-548 (peptide)
chain: CALGDREKRDAGNASASA
B20: FS-587 (peptide)
chain: CAFSAREKRDAGNASASA
B21: FS-402 (peptide)
chain: CAASGREGRDAGNASASA
B22: HC2249 (peptide)
chain: CAEVVTSTWYAGNASASA
B23: FS-2870 (peptide)
chain: CALKKRSYFGAGNASASA
B24: HC138 (peptide)
chain: CAEVVNSTWVAGNASASA
B25: FS-1539 (peptide)
chain: CALLSRKRRRAGNASASA
B26: FS-648 (peptide)
chain: CADVNRLKREAGNASASA
B27: FS-1051 (peptide)
chain: CAPPSREKKVAGNASASA
B28: FS-73 (peptide)
chain: CAPPSRARRRAGNASASA
B29: FS-1229 (peptide)
chain: CALLSRPLRGAGNASASA
B30: FS-995 (peptide)
chain: CAGAGRARRRAGNASASA
B31: FS-271 (peptide)
chain: CALLSRKKREAGNASASA
B32: HC2268 (peptide)
chain: CAWLEVVTSTAGNASASA
B33: FS-1493 (peptide)
chain: CATKSRKKREAGNASASA
B34: HC251 (peptide)
chain: CALLSCLTVPAGNASASA
B35: HC209 (peptide)
chain: CALLSPRGSRAGNASASA
B36: HC521 (peptide)
chain: CALLFLLLADAGNASASA
B37: FS-1540 (peptide)
chain: CALLSRVRREAGNASASA
B38: HC1201 (peptide)
chain: CAALWRVSAEAGNASASA
B39: FS-822 (peptide)
chain: CALLFRSNRDAGNASASA
B40: FS-611 (peptide)
chain: CALLSRRPRDAGNASASA
B41: HC1667 (peptide)
chain: CAFEECSQHLAGNASASA
B42: FS-1340 (peptide)
chain: CAHNSRKKREAGNASASA
B43: HC1210 (peptide)
chain: CAFHYVTGMTAGNASASA
B44: HC792 (peptide)
chain: CAGFGAYMSKAGNASASA

Biological target: furin, P09958
Sequence (P09958 whole entry): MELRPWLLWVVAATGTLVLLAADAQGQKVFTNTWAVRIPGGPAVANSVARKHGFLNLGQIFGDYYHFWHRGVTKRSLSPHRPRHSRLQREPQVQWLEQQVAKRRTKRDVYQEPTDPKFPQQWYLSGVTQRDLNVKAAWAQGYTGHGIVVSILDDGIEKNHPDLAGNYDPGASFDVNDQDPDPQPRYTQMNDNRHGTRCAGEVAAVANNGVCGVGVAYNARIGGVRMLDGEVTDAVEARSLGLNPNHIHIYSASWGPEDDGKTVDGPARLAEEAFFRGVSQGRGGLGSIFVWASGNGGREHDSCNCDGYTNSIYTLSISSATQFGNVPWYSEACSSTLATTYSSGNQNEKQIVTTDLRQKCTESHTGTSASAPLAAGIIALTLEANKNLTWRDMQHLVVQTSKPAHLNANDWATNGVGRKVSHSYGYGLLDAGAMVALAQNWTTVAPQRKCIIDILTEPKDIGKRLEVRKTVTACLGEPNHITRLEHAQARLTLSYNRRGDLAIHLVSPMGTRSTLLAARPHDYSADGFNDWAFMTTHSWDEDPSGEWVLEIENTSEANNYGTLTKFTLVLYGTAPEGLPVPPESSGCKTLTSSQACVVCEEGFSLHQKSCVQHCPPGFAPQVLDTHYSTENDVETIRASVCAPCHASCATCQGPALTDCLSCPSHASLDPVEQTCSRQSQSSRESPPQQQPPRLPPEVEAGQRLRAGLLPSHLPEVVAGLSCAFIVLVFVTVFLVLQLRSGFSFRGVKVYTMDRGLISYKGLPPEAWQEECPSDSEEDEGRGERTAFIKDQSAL
Assay: furin cleavage Z-score vs untreated control; higher = more cleavage, active = 3.5 or more, inactive = 1 or less, 8 variable residues between constant flanks
Summary of the method: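 The cleavage Z-score was derived for purified furin acting on 8-mer peptides held on magnetic beads and fused to a cDNA oligonucleotide. Digests lasted 7.5, 15 or 30 min at 1:10 enzyme:substrate in 50 mM HEPES pH 7.5 with CaCl2 and NaCl. Sequencing counts of released DNA, log-transformed against furin-free reactions, were lowess-adjusted and scaled by median absolute deviation.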

Row | Sequence | furin cleavage Z-score (7.5 min) | furin cleavage Z-score (15 min) | furin cleavage Z-score (30 min)
1 | B1 | 0.816 (inactive) | 0.745 (inactive) | 1.13
2 | B2 | -1.51 (inactive) | -1.76 (inactive) | -1.36 (inactive)
3 | B3 | -1.44 (inactive) | 0.407 (inactive) | 0.00762 (inactive)
4 | B4 | 0.0891 (inactive) | 0.74 (inactive) | 0.299 (inactive)
5 | B5 | 1.86 | 4.41 (active) | 5.4 (active)
6 | B6 | -0.697 (inactive) | -0.053 (inactive) | -1.33 (inactive)
7 | B7 | 7.67 (active) | 5.53 (active) | 4.3 (active)
8 | B8 | 0.247 (inactive) | -0.792 (inactive) | -0.178 (inactive)
9 | B9 | 0.168 (inactive) | -0.587 (inactive) | -0.591 (inactive)
10 | B10 | -0.289 (inactive) | -0.124 (inactive) | -0.454 (inactive)
11 | B11 | -1.15 (inactive) | 0.112 (inactive) | -0.634 (inactive)
12 | B12 | 2.24 | 3.57 (active) | 2.82
13 | B13 | 4.64 (active) | 4.66 (active) | 4.26 (active)
14 | B14 | 0.115 (inactive) | 0.712 (inactive) | 1.03
15 | B15 | -0.594 (inactive) | -1.11 (inactive) | 0.253 (inactive)
16 | B16 | -0.796 (inactive) | -0.738 (inactive) | -0.0117 (inactive)
17 | B17 | 0.168 (inactive) | -1.94 (inactive) | 1.16
18 | B18 | 11.9 (active) | 10.9 (active) | 8.42 (active)
19 | B19 | 4.49 (active) | 4.22 (active) | 4.54 (active)
20 | B20 | 10.7 (active) | 11.3 (active) | 9.1 (active)
21 | B21 | -0.371 (inactive) | -0.657 (inactive) | -0.187 (inactive)
22 | B22 | -1.56 (inactive) | -0.21 (inactive) | -0.098 (inactive)

Row | Sequence | furin cleavage Z-score (7.5 min) | furin cleavage Z-score (15 min) | furin cleavage Z-score (30 min)
23 | B23 | 0.606 (inactive) | 0.802 (inactive) | 1.4
24 | B24 | 0.467 (inactive) | -0.699 (inactive) | 1.06
25 | B25 | 11.7 (active) | 12.2 (active) | 9.16 (active)
26 | B26 | 14.4 (active) | 13.9 (active) | 11.5 (active)
27 | B27 | -1.64 (inactive) | -0.193 (inactive) | 0.495 (inactive)
28 | B28 | 5.98 (active) | 6.69 (active) | 6.77 (active)
29 | B29 | -0.34 (inactive) | -0.208 (inactive) | -1.05 (inactive)
30 | B30 | -0.00606 (inactive) | 2.14 | 1.07
31 | B31 | 8.61 (active) | 6.86 (active) | 6.5 (active)
32 | B32 | 0.509 (inactive) | 1.8 | 1.63
33 | B33 | 12.1 (active) | 10.8 (active) | 8.58 (active)
34 | B34 | -1.14 (inactive) | 0.458 (inactive) | -0.633 (inactive)
35 | B35 | 0.623 (inactive) | -0.229 (inactive) | 0.325 (inactive)
36 | B36 | -0.353 (inactive) | -1.02 (inactive) | -2.28 (inactive)
37 | B37 | 7.59 (active) | 6.32 (active) | 5.92 (active)
38 | B38 | -1.28 (inactive) | -0.15 (inactive) | -1.16 (inactive)
39 | B39 | 5.19 (active) | 4.77 (active) | 4.55 (active)
40 | B40 | 10.2 (active) | 10.5 (active) | 8.78 (active)
41 | B41 | 1.36 | 0.54 (inactive) | -0.544 (inactive)
42 | B42 | 11.8 (active) | 13.6 (active) | 9.48 (active)
43 | B43 | 0.168 (inactive) | -0.792 (inactive) | -0.653 (inactive)
44 | B44 | 1.73 | -1.14 (inactive) | 1.32
